Measurements published in PubChem BioAssay (NCI).
Compounds without any hit were thinned out: in the full panel of roughly 79,000, 15% have a hit. The source made the active and inactive calls. No stated cut-off is given here; in the data, active means growth inhibition above about 70%; inactive means the rest.

How the values were obtained:
[1] = NCI Yeast Anticancer Drug Screen. Data for the rad52 strain (AID 147);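 further: 0% = growth of vehicle-treated control cultures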; settings: S. cerevisiae rad52 mutant growth inhibition, stronger effect = higher value
How it was run: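 Inhibition of yeast growth, referenced to vehicle controls, was the measured output for a strain with defective DNA damage repair.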

[2] = NCI Yeast Anticancer Drug Screen. Data for the wt1 strain (AID 149);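 further: 0% = growth of vehicle-treated wt1 cultures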; settings: S. cerevisiae wt1 strain (SPY 50644) growth inhibition, stronger effect = higher value
How it was run: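 Each compound is tested on wt1 yeast and the loss of growth versus vehicle gives the inhibition value.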

[3] = NCI Yeast Anticancer Drug Screen. Data for the rad50EPP+ strain (AID 151);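 further: 0% = growth of vehicle-treated control cultures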; settings: S. cerevisiae rad50 mutant strain, stronger effect = higher value
How it was run: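 Genetically defined yeast (rad50EPP+, DNA damage repair alteration) is grown with compound, and inhibition of growth is expressed relative to vehicle-treated controls.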

[4] = NCI Yeast Anticancer Drug Screen. Data for the mgt1 strain (AID 153); settings: S. cerevisiae mgt1 mutant growth inhibition, stronger effect = higher value
How it was run: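 In the mgt1 strain, test compounds were added and growth inhibition was determined relative to vehicle-treated controls.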

[5] = NCI Yeast Anticancer Drug Screen. Data for the rad50 strain (AID 155);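 further: 0% = growth of vehicle-only cultures of the same strain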; settings: S. cerevisiae rad50 strain growth inhibition, stronger effect = higher value
How it was run: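 Vehicle-treated cultures provide the reference for the growth inhibition reported for compound-exposed, repair-deficient yeast.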

[6] = NCI Yeast Anticancer Drug Screen. Data for the mec2-1 strain (AID 157); settings: S. cerevisiae mec2-1 strain, stronger effect = higher value
How it was run: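 Each compound was tested on mec2-1 yeast, a strain altered in DNA damage repair or cell cycle control. Growth inhibition is reported relative to vehicle.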

[7] = NCI Yeast Anticancer Drug Screen. Data for the rad14 strain (AID 159);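 further: 0% = growth of vehicle-treated control cultures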; settings: S. cerevisiae rad14 strain growth inhibition, stronger effect = higher value
How it was run: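 Inhibition of growth is reported for a repair-deficient yeast mutant following compound treatment, calculated relative to cultures that received vehicle.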

[8] = NCI Yeast Anticancer Drug Screen. Data for the sgs1 mgt1 strain (AID 161);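 further: 0% = growth of cultures given vehicle only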; settings: S. cerevisiae sgs1 mgt1 strain, stronger effect = higher value
How it was run: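 Inhibition of yeast growth, normalised to vehicle-treated controls, is reported for a strain bearing genetic alterations in DNA damage repair.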

[9] = NCI Yeast Anticancer Drug Screen. Data for the CLN2oe strain (AID 163);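 further: 0% = growth of vehicle-only control cultures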; settings: S. cerevisiae CLN2oe strain, stronger effect = higher value
How it was run: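 First, the altered yeast strain was treated with each compound; second, its growth was measured; finally, inhibition was derived by comparison with vehicle controls.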

[10] = NCI Yeast Anticancer Drug Screen. Data for the cln2 rad14 strain (AID 165);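 further: 0% = growth equal to vehicle treated cultures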; settings: S. cerevisiae cln2 rad14 strain, stronger effect = higher value
How it was run: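 Test compounds were added to cln2 rad14 yeast cultures; inhibition of growth was then determined by comparison with vehicle treatment.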

[11] = NCI Yeast Anticancer Drug Screen. Data for the bub3 strain (AID 167); settings: S. cerevisiae bub3 mutant strain, stronger effect = higher value
How it was run: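 Mutant yeast screening strain plus compound; vehicle-treated cultures serve as the 0% inhibition reference.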

[12] = NCI Yeast Anticancer Drug Screen. Data for the wt2 strain (AID 169); settings: S. cerevisiae wt2 strain growth inhibition, stronger effect = higher value
How it was run: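 The panel's yeast strains carry defined changes in DNA repair or cell cycle genes. Each strain is grown with compound, and growth loss is scored relative to vehicle.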

[13] = NCI Yeast Anticancer Drug Screen. Data for the mlh1 strain (AID 171);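 further: 0% = growth of vehicle-treated control cultures of the same strain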; settings: S. cerevisiae mlh1 strain growth inhibition, stronger effect = higher value
How it was run: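 Inhibition values reflect reduced yeast growth in the presence of compound, referenced to vehicle controls, using a strain chosen for its alteration in DNA repair or cell cycle control.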

[14] = NCI Yeast Anticancer Drug Screen. Data for the sgs1 strain (AID 173);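 further: 0% = growth of vehicle-only control cultures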; settings: S. cerevisiae sgs1 mutant, stronger effect = higher value
How it was run: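 Vehicle-treated cultures served as reference for growth inhibition of a yeast strain altered in DNA damage repair or cell cycle control after compound exposure.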

[15] = NCI Yeast Anticancer Drug Screen. Data for the mlh1 rad18 strain (AID 175); settings: S. cerevisiae mlh1 rad18 strain growth inhibition, stronger effect = higher value
How it was run: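 Inhibition values reflect reduced growth of mutant yeast versus vehicle-treated controls following compound exposure; the mutations affect DNA damage repair.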

[16] = NCI Yeast Anticancer Drug Screen. Data for the rad18 strain (AID 177); settings: S. cerevisiae rad18 mutant growth inhibition, stronger effect = higher value
How it was run: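 Steps: expose repair-mutant yeast to compound; measure growth; express as inhibition relative to vehicle control.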

[17] = at 5.0 µM (retest, dose inferred, filed as 0.5)
[18] = at 50.0 µM (retest, dose inferred, filed as 5.0)

Measured: growth inhibition

CCOC(=O)c1cnc2cc(C(F)(F)F)ccc2c1N=[N+]=[N-]
inactive: [1]; at 1.2 µM 12% | [1]; at 3.7 µM 13% | [1]; at 11.0 µM 23% | [1]; at 33.0 µM 48% | [2]; at 1.2 µM 3% | [2]; at 3.7 µM 4% | [2]; at 11.0 µM 8% | [2]; at 33.0 µM 37% | [3]; at 1.2 µM 6% | [3]; at 3.7 µM 13% | [3]; at 11.0 µM 26% | [3]; at 33.0 µM 54% | [4]; at 1.2 µM 4% | [4]; at 3.7 µM 6% | [4]; at 11.0 µM 22% | [4]; at 33.0 µM 66% | [5]; at 1.2 µM 8% | [5]; at 3.7 µM 25% | [5]; [17] 7% | [5]; at 11.0 µM 23% | [5]; at 33.0 µM 50% | [5]; [18] 20% | [5]; at 50.0 µM 44.4% | [6]; at 1.2 µM 14% | [6]; at 3.7 µM 12% | [6]; [17] -3% | [6]; at 11.0 µM 22% | [6]; at 33.0 µM 56% | [6]; [18] 4% | [6]; at 50.0 µM 20.2% | [7]; at 1.2 µM 7% | [7]; at 3.7 µM 3% | [7]; at 11.0 µM 12% | [7]; at 33.0 µM 49% | [8]; [17] -1% | [8]; [18] -3% | [8]; at 50.0 µM 43.4% | [9]; at 1.2 µM 11% | [9]; at 3.7 µM 12% | [9]; at 11.0 µM 18% | [9]; at 33.0 µM 64% | [10]; [17] -4% | [10]; [18] 1% | [10]; at 50.0 µM 25.1% | [11]; at 1.2 µM 11% | [11]; at 3.7 µM 7% | [11]; [17] -17% | [11]; at 11.0 µM 14% | [11]; at 33.0 µM 46% | [11]; [18] 48% | [11]; at 50.0 µM -3.4% | [12]; at 1.2 µM 2% | [12]; at 3.7 µM 2% | [12]; at 11.0 µM 14% | [12]; at 33.0 µM 59% | [13]; at 1.2 µM 7% | [13]; at 3.7 µM 6% | [13]; at 11.0 µM 15% | [13]; at 33.0 µM 51% | [14]; at 1.2 µM 10% | [14]; at 3.7 µM 12% | [14]; at 11.0 µM 25% | [15]; [17] -4% | [15]; [18] 12% | [15]; at 50.0 µM 59.9% | [16]; at 1.2 µM 15% | [16]; at 3.7 µM 22% | [16]; at 11.0 µM 33% | [16]; at 33.0 µM 58%
active: [1]; at 100.0 µM 85% | [2]; at 100.0 µM 87% | [3]; at 100.0 µM 82% | [4]; at 100.0 µM 92% | [5]; at 100.0 µM 83% | [6]; at 100.0 µM 90% | [7]; at 100.0 µM 93% | [9]; at 100.0 µM 87% | [11]; at 100.0 µM 74% | [12]; at 100.0 µM 93% | [13]; at 100.0 µM 87% | [14]; at 33.0 µM 75% | [14]; at 100.0 µM 94% | [16]; at 100.0 µM 88%

CC(/C=C/c1ccc2c(c1)OCO2)[N+](=O)[O-] (stereo not drawn)
active: [1]; at 3.7 µM 93% | [1]; at 11.0 µM 99% | [1]; at 33.0 µM 99% | [1]; at 100.0 µM 99% | [2]; at 3.7 µM 71% | [2]; at 11.0 µM 99% | [2]; at 33.0 µM 100% | [2]; at 100.0 µM 99% | [3]; at 1.2 µM 73% | [3]; at 3.7 µM 94% | [3]; at 11.0 µM 99% | [3]; at 33.0 µM 99% | [3]; at 100.0 µM 99% | [4]; at 11.0 µM 99% | [4]; at 33.0 µM 99% | [4]; at 100.0 µM 99% | [5]; at 3.7 µM 86% | [5]; [17] 86% | [5]; at 11.0 µM 99% | [5]; at 33.0 µM 99% | [5]; [18] 97% | [5]; at 50.0 µM 99.6% | [5]; at 100.0 µM 99% | [6]; at 11.0 µM 100% | [6]; at 33.0 µM 99% | [6]; [18] 99% | [6]; at 50.0 µM 99.7% | [6]; at 100.0 µM 99% | [7]; at 11.0 µM 100% | [7]; at 33.0 µM 99% | [7]; at 100.0 µM 100% | [8]; [18] 98% | [8]; at 50.0 µM 99.5% | [9]; at 11.0 µM 99% | [9]; at 33.0 µM 99% | [9]; at 100.0 µM 99% | [10]; [18] 98% | [10]; at 50.0 µM 99.2% | [11]; at 11.0 µM 99% | [11]; at 33.0 µM 99% | [11]; [18] 98% | [11]; at 50.0 µM 99% | [11]; at 100.0 µM 98%
inactive: [1]; at 1.2 µM 40% | [2]; at 1.2 µM 8% | [4]; at 1.2 µM 1% | [4]; at 3.7 µM 16% | [5]; at 1.2 µM 33% | [6]; at 1.2 µM 4% | [6]; at 3.7 µM 30% | [6]; [17] 2% | [7]; at 1.2 µM 18% | [7]; at 3.7 µM 61% | [8]; [17] 62% | [9]; at 1.2 µM -1% | [9]; at 3.7 µM 37% | [10]; [17] -13% | [11]; at 1.2 µM 23% | [11]; at 3.7 µM 69% | [11]; [17] 46%
